Shiga inhibitor = A qHTS for Small Molecule Inhibitors of Shiga Toxin. inhibition, % at 38.7 µM. actives 9.2% (n = 290,000). Vero cells, Shiga toxin protein synthesis inhibition reporter; in the data active = inhibition mostly above about 28%, no sharp cut-off; inactive = mostly below about 43%; also: 0% is about no effect
Pf growth 96h = Primary qHTS for delayed death inhibitors of the malarial parasite plastid, 96 hour incubation. P. falciparum luciferase reporter growth, 96 h. Potency, µM (series often up to 28.7 µM), inactives show top-dose activity change, negative = inhibition, actives largely listed as inhibitors. actives 6.9% (n = 320,000). AID 504834, 2011; also: potency is read from the fitted curve at half-maximal effect; % is scaled to controls: 0 for no effect and ±100 for the full control effect
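Erythrocytes infected with luciferase-expressing P. falciparum were dispensed at 2% hematocrit and 0.05% parasitemia (final), then incubated with compounds 96 hours at 37 C in 5% CO2. Luminescence after detection reagent addition reported growth.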
HCV inhibitor = qHTS Assay for Inhibitors of Hepatitis C Virus (HCV). Huh7.5.1 HCVcc-Cre infection, luciferase reporter, 44 h. actives 3.4% (n = 340,000). Potency, µM (highest dose often 41.8 µM), without a hit: top-dose activity change, negative = inhibition, usual class: inhibitors; also: potency is read from the fitted curve at half-maximal effect; % is scaled to controls: 0 for no effect and ±100 for the full control effect
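1,000 cells/well; 4 h culture; + compound; + HCVcc-Cre (~0.5 moi); 44 h; luciferase substrate, RT 15 min; read 15 sec.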
AMA1 RON2 block = qHTS for Inhibitors of AMA1-RON; Towards Development of Antimalarial Drug Lead: Primary Screen. Plasmodium falciparum AMA1 (3D7) - RON2 peptide interaction. AlphaScreen AMA1-biotinylated RON2 peptide binding. Potency, µM (series often up to 58.2 µM), for inactives: top-dose activity change, negative = inhibition, usual class: inhibitors. actives 0.2% (n = 360,000). AID 720542, 2013;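 also: potency is read from the fitted curve at half-maximal effect; 0% = vehicle wells and -100% = peptide control; nearly all actives have a fitted effect of over 45% in size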
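AMA1 (3D7) with his tag at 25 nM final met compounds first, then biotinylated RON2 peptide at 25 nM; detection used donor plus acceptor beads, 10 µg/mL apiece, read by AlphaScreen after 30 min at room temperature.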
Pf growth 48h = Primary qHTS for delayed death inhibitors of the malarial parasite plastid, 48 hour incubation | actives 5.9% (n = 310,000) | Potency, µM (top dose mostly 28.7 µM), inactives show at the highest dose activity change, negative = inhibition, hits mostly inhibitors | P. falciparum luciferase growth in erythrocytes, 48 h; also: potency is read from the fitted curve at half-maximal effect; % is scaled to controls: 0 for no effect and ±100 for the full control effect
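Luminescence readout; reporter = integrated firefly luciferase in P. falciparum. RBC culture at 2% hematocrit, 0.1% parasitemia final, 37 C/5% CO2; decreased signal taken as growth inhibition.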
Cycloheximide cs = Cycloheximide Counterscreen for Small Molecule Inhibitors of Shiga Toxin | AID 2314, 2010 | cell reporter, cycloheximide protein synthesis inhibition counterscreen | max response, % | actives 12% (n = 300,000); in the data active = max response mostly above about 13%, no sharp cut-off; inactive = mostly below about 14%; also: read at 38.3 µM for the half of the compounds with a filed dose; 0% is about no effect
HCV confirm = qHTS Assay for Inhibitors of Hepatitis C Virus (HCV): Confirmation Assay for Cherry-picked Compounds. shares compounds with HCV inhibitor. HCVcc-Cre infectious virus cell assay, luciferase, inhibition. Potency, µM (highest dose often 41.8 µM), for the others: top-dose activity, negative = inhibition, actives largely listed as inhibitors. actives 78% (n = 640); also: potency is read from the fitted curve at half-maximal effect; nearly all actives have a fitted effect of over 80% in size
HCV cytotox = qHTS Assay for Inhibitors of Hepatitis C Virus (HCV): Cytotoxicity Counterscreen for Cherry-picked Compounds. shares compounds with HCV inhibitor. actives 22% (n = 640). HCV host cell line cytotoxicity counterscreen. Potency, µM (series often up to 41.8 µM), for inactives: at the top dose activity change, negative = cytotoxicity, actives largely listed as inhibitors;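 also: potency is read from the fitted curve at half-maximal effect; 44 h compound exposure; % is scaled to controls: 0 for no effect and ±100 for the full control effect; nearly all actives have a fitted effect of over 55% in size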
* = called active by the depositor; [ ] = dose if it differs, or a comment. In the library only some 21% were active in any assay of this set; here they are far more common. Unless noted, calls follow the shape of the dose curve; as a rule, active = well fitted curve in the direction sought with a large enough effect; inconclusive = small, poorly fitted or top-dose-only effect, or another doubt; inactive = no such curve, though single readings can be large; an effect the other way counts as inactive or inconclusive.

Screening COc1cc(/C=C/C(=O)Nc2cccc(S(=O)(=O)N3CCOCC3)c2)ccc1OCC#N returned Pf growth 96h inconclusive, HCV inhibitor inconclusive, AMA1 RON2 block -5%, Pf growth 48h inconclusive, HCV confirm 2.8µM* and HCV cytotox 20%.
`COc1ccc(-c2ccccc2)cc1NC(=O)c1cccs1` gave Shiga inhibitor -5, Pf growth 96h -12%, HCV inhibitor 7.9µM*, AMA1 RON2 block -5%, Pf growth 48h 5%, Cycloheximide cs 1, HCV confirm 20µM* and HCV cytotox 17%.
CCc1c(C)c2ccc(OCC(=O)NCC3CCC(C(=O)O)CC3)c(C)c2oc1=O (stereo not drawn) was read as Shiga inhibitor -2, Pf growth 96h inconclusive, HCV inhibitor 37%, AMA1 RON2 block 11%, Pf growth 48h 13% and Cycloheximide cs 1.
Cc1cnc(C)c(Nc2nc(C(N)Cc3ccc(Cl)cc3)cs2)n1 (stereo not drawn) was read as AMA1 RON2 block 36%.
CC1=CC(c2ccccc2)NC(=S)N1 (stereo not drawn) was read as Shiga inhibitor -10, Pf growth 96h inconclusive, HCV inhibitor -2%, AMA1 RON2 block 3%, Pf growth 48h -10% and Cycloheximide cs -3.
Cc1cc(C)nc(NCC(O)CNc2ccccc2Cl)n1 (stereo not drawn) was read as Shiga inhibitor 2, Pf growth 96h 24%, HCV inhibitor inconclusive, AMA1 RON2 block -2%, Pf growth 48h 0%, Cycloheximide cs 14, HCV confirm 28µM* and HCV cytotox 12%.
For CCC(=O)Nc1cc2c(cc1C(=O)CC)OCCO2 the results were Shiga inhibitor -1, Pf growth 96h 9%, HCV inhibitor 5.6µM*, AMA1 RON2 block 20%, Cycloheximide cs -2, HCV confirm 13µM* and HCV cytotox 20%.
`N=C1/C(=C\c2ccc(SCc3ccccc3)o2)C(=O)N=C2SC(CC(=O)N3CCOCC3)=NN12` gave Shiga inhibitor 20, Pf growth 96h inconclusive, HCV inhibitor -2%, AMA1 RON2 block 37%, Pf growth 48h -18% and Cycloheximide cs -5.
Screening O=C(c1cccs1)n1nc(-c2ccc(Cl)cc2)nc1NCc1ccco1 returned Shiga inhibitor 11, Pf growth 96h 356%, HCV inhibitor -4%, AMA1 RON2 block 14%, Pf growth 48h 55% and Cycloheximide cs -1.
Screening COc1ccc2c(c1OC)C(=O)N1C2SC[C@H]1C(=O)NC1CC1 (stereo partly drawn) returned Shiga inhibitor -3, Pf growth 96h 31%, HCV inhibitor 1µM*, AMA1 RON2 block -2%, Pf growth 48h 8%, Cycloheximide cs -2, HCV confirm -10% and HCV cytotox 5%.
For O=C(NCC1CCCN1S(=O)(=O)c1cccs1)c1ccc(F)c(F)c1 (stereo not drawn) the results were Pf growth 96h 12%, HCV inhibitor inconclusive, AMA1 RON2 block -3% and Pf growth 48h -24%.
CN1CCN(c2ccc([N+](=O)[O-])c3no[n+]([O-])c23)CC1 was read as Shiga inhibitor -5, Pf growth 96h inconclusive, HCV inhibitor 2.2µM*, AMA1 RON2 block -29%, Pf growth 48h inconclusive, Cycloheximide cs -1, HCV confirm 22µM* and HCV cytotox 22µM*.

Screens (PubChem BioAssay)
